This excerpt belongs to a sample that is enriched for hits.
Cruzain inh Det – cruzain (T. cruzi) inhibition with detergent. purified cruzain, Z-FR-AMC fluorescence, 0.01% Triton. 200,000 tested, 0.43% active. P25779. AID 1478. Potency, µM, for inactives: max response, negative = inhibition, usual class: inhibitors; active means well fitted curve in the direction sought with a large enough effect; inconclusive means small, poorly fitted or top-dose-only effect, or another doubt; inactive means no such curve, though single readings can be large; an effect the other way counts as inactive or inconclusive;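 further: potency means the concentration at half of the fitted maximal effect; plate controls were neutral wells for no effect and buffer without enzyme for full effect; nearly all actives have a fitted effect of over 40% in size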
Target sequence (P25779 123-467 limits assumed): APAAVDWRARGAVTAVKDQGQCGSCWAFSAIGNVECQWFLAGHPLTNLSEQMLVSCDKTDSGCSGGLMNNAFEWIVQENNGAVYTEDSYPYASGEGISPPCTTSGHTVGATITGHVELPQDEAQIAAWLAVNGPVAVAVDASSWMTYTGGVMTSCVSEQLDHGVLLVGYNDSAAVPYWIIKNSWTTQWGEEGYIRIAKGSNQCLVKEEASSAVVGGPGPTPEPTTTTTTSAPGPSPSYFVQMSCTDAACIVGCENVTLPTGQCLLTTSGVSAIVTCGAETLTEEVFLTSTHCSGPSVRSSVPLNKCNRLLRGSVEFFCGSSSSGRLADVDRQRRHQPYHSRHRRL
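Compounds were screened in titration against cruzain (1.5 nM) with 0.01% Triton X-100 to counter colloidal aggregation. Activity was the AMC fluorescence increase over 60 s after adding 2 uM Z-FR-AMC at pH 5.5.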
NS1 function inh – blocks influenza NS1 protein function. Potency, µM (titrated, usually from 46.1 µM), without a hit: at the top dose activity, positive = more growth. 270,000 tested, 0.4% active; further: potency means the concentration at half of the fitted maximal effect; actives are rising curves; nearly all actives have a fitted effect of over 50% in size
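S. cerevisiae expressing influenza A NS1, grown in glucose, washed, then diluted 1:100 into pH 6.0 -URA galactose medium with 23 nl compound. Growth recovery read as OD600; NS1-free strain serves as control.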
Cruzain noTriton – blocks cruzain activity in detergent-free assay; P25779; purified cruzain, Z-FR-AMC fluorescence, no detergent; Potency, µM, for inactives: max response, negative = inhibition, actives largely listed as inhibitors; 200,000 tested, 2.3% active; AID 1476; active means well fitted curve in the direction sought with a large enough effect; inconclusive means small, poorly fitted or top-dose-only effect, or another doubt; inactive means no such curve, though single readings can be large; an effect the other way counts as inactive or inconclusive;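 further: potency means the concentration at half of the fitted maximal effect; plate controls were enzyme without inhibitor for no effect and buffer without enzyme for full effect; nearly all actives have a fitted effect of over 40% in size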
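Purified cruzain at 1.5 nM, pre-incubated 15 min with compound at room temperature in 100 mM sodium acetate pH 5.5, 5 mM DTT, 0.00005% Triton X-100. Reaction started with 2 uM Z-FR-AMC; AMC fluorescence increase over 60 s gives rate.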
Flu NS1 inh – validation of influenza NS1 protein function inhibitors; influenza NS1 function cell assay, 15-point titration; shares compounds with NS1 function inh; activity change, negative = inhibition, % at 32.9 µM; AID 492980; 1,400 tested, under 10 active; further: 0% is about no effect
* marks the source's active call; other numbers are inactive results. Unless noted, the call rests on the fitted dose curve.

How did CC1(C)OC(=O)C(=CNc2ccccc2)C(=O)O1 do in these assays?
Cruzain inh Det: -5%; NS1 function inh: -14%; Cruzain noTriton: -10%

What do the screens show for `Cc1ccc(/C=N/NC(=O)c2nnn(-c3nonc3N)c2CSc2ccccc2)o1`?
NS1 function inh: 15%

How did Cc1cc(C(=O)NCc2ccccc2Cl)c2c(C)nn(-c3cccc(F)c3)c2n1 do in these assays?
Cruzain inh Det: -3%; Cruzain noTriton: -5%

How did Cc1ccc(-c2nc3ccccc3[nH]2)cn1 do in these assays?
NS1 function inh: -23%

What do the screens show for `Cn1cccc1Cc1nnc(SCC(=O)Nc2ccccc2F)n1CCc1ccccc1`?
Cruzain inh Det: -2%; NS1 function inh: 7.1µM*; Cruzain noTriton: 23%; Flu NS1 inh: -4

What do the screens show for `O=C(Nc1cnn(Cc2ccccc2)c1)c1nc2ncccn2n1`?
Cruzain inh Det: -2%; NS1 function inh: 0%; Cruzain noTriton: -6%

What do the screens show for `O=C1OCCN1C(=O)[C@H]1[C@H](c2ccc(Cl)cc2)C(c2ccccc2)=NN1c1ccccc1`?
Cruzain inh Det: 6%; Cruzain noTriton: inconclusive

Results for NC(=O)N/N=C/c1ccc(N2CCOCC2)s1 ?
Cruzain inh Det: -11%; NS1 function inh: 5%; Cruzain noTriton: -17%

What do the screens show for `CCOC(=O)C1=C(CSc2nc(-c3ccccc3)ccc2C#N)OC(N)=C(C#N)C1c1cccnc1` (stereo unspecified)?
Cruzain inh Det: -5%; NS1 function inh: 10µM*; Cruzain noTriton: inconclusive; Flu NS1 inh: 1

Results for COc1ccccc1Nc1nc(C)nc(N)c1S(=O)(=O)c1ccccc1 ?
Cruzain inh Det: -3%; Cruzain noTriton: -12%

What do the screens show for `Clc1ccc(Cl)c(Nc2ccnc(SCc3ccccc3)n2)c1`?
Cruzain inh Det: -6%; NS1 function inh: -12%; Cruzain noTriton: -12%

Results for Cc1nc2ccc(C(=O)OCc3nnc(-c4ccccc4)o3)cc2nc1C ?
NS1 function inh: -43%

How did Cc1cc(C(=O)Cn2nnc(-c3ccc(Cl)cc3)n2)c(C)n1CC1CCCO1 (stereo unspecified) do in these assays?
Cruzain inh Det: -5%; NS1 function inh: 7.9µM*; Cruzain noTriton: -11%; Flu NS1 inh: -38

Results for CCOC(=O)c1cnc(-n2nc(C)cc2C)nc1NC(C)c1ccccc1 (stereo unspecified) ?
Cruzain inh Det: -7%; NS1 function inh: -114%; Cruzain noTriton: inconclusive

What do the screens show for `O=C1C2=C(Nc3ccccc3SC2c2ccccc2C(F)(F)F)c2ccccc21` (stereo unspecified)?
Cruzain inh Det: -8%; Cruzain noTriton: inconclusive

What do the screens show for `Cc1cccc(NC(=O)CC(=O)Nc2cccc(C)c2)c1`?
NS1 function inh: -8%

Results for CNS(=O)(=O)c1cn(CC(=O)N2CCN(c3ccc(Cl)cc3)CC2)cc1S(=O)(=O)NC ?
Cruzain inh Det: 3%; Cruzain noTriton: 22%

How did S=C(Nc1ccc(Oc2ccc(NC(=S)NC3CCCCC3)cc2)cc1)NC1CCCCC1 do in these assays?
Cruzain inh Det: -1%; NS1 function inh: 11µM*; Cruzain noTriton: 4µM*; Flu NS1 inh: -3

Results for COc1ccc(C2=Nc3cccc4cccc(c34)N2)cc1 ?
Cruzain inh Det: -3%; NS1 function inh: 3.5µM*; Cruzain noTriton: 3.2µM*; Flu NS1 inh: -4

What do the screens show for `CCCn1c(SCC(=O)NNC(=O)c2ccccc2)nnc1-c1cccnc1`?
NS1 function inh: inconclusive; Flu NS1 inh: 2

What do the screens show for `COc1ccc(Cl)cc1NC(=O)CCN1C(=O)c2ccccc2Sc2ncccc21`?
Cruzain inh Det: -2%; Cruzain noTriton: -9%

What do the screens show for `Fc1ccc(Cl)cc1/C=N/n1cnnc1SCc1ccccc1`?
Cruzain inh Det: -2%; NS1 function inh: 4%; Cruzain noTriton: 10%

What do the screens show for `Cc1ccc(Nc2sc(C(=O)c3ccc(F)cc3)c(N)c2S(=O)(=O)c2ccc(C)cc2)cc1`?
Cruzain inh Det: 2%; Cruzain noTriton: inconclusive

What do the screens show for `Cc1cccc(C)c1NC(=O)C1CCCN(S(=O)(=O)c2c(C)noc2/C=C/N(C)C)C1` (stereo unspecified)?
Cruzain inh Det: -5%; Cruzain noTriton: 25%

Results for COc1ccc(CCN2CC(C(=O)NCc3cnn(C(C)C)c3)CCC2=O)cc1 (stereo unspecified) ?
NS1 function inh: 19%

What do the screens show for `CCOC(=O)N/N=C/c1c(C)nn(-c2ccccc2Cl)c1Cl`?
Cruzain inh Det: -4%; NS1 function inh: -5%; Cruzain noTriton: -2%

How did CC(C)c1ccc(C(=O)Nc2ccc(CN3CCOCC3)cc2)cc1 do in these assays?
NS1 function inh: -5%

How did O=C(CN1c2ccccc2S(=O)(=O)c2ccccc21)NCc1ccccc1 do in these assays?
NS1 function inh: 28%

What do the screens show for `CC(C)OC(=O)c1cc2c(ccn2C)n1CC(=O)N(Cc1ccccc1)c1ccccc1`?
Cruzain inh Det: -10%; NS1 function inh: 11µM*; Cruzain noTriton: -5%; Flu NS1 inh: -28

What do the screens show for `CCOC(=O)c1[nH]c(C)c(/C(O)=C2\C(=O)C(=O)N(CCCN(C)C)C2c2ccncc2)c1C` (stereo unspecified)?
Cruzain inh Det: 1%; NS1 function inh: -2%; Cruzain noTriton: -3%

How did CCCc1cc(=O)oc2cc(OCC(=O)N3CCC(C(=O)O)(c4ccccc4)CC3)ccc12 do in these assays?
NS1 function inh: 11µM*; Flu NS1 inh: inconclusive

Results for CCCC(=O)N(CCN1CCOCC1)c1nc2c(C)cccc2s1 ?
NS1 function inh: -28%

Results for COc1cccc(NC(=O)CNC(=O)Cn2cnc3sc(C)c(C)c3c2=O)c1 ?
NS1 function inh: 6%

What do the screens show for `O=C1CNC(=S)N1CCc1ccc(O)c(O)c1`?
NS1 function inh: inconclusive; Flu NS1 inh: 29

How did COc1ccc(N(C)S(=O)(=O)c2cccc(C(=O)N3CCN(S(=O)(=O)c4ccc(C)cc4)CC3)c2)cc1 do in these assays?
NS1 function inh: 11µM*; Flu NS1 inh: 4

How did CCCn1c(C)cc(/C=C(\C#N)C(=O)OCC(=O)NC(=O)NC(C)(C)C)c1C do in these assays?
Cruzain inh Det: -9%; NS1 function inh: 3.2µM*; Cruzain noTriton: -7%; Flu NS1 inh: -4

Results for COc1ccc(CC(=O)N2CCCc3ccccc32)cc1 ?
Cruzain inh Det: 2%; NS1 function inh: -16%; Cruzain noTriton: -12%

What do the screens show for `O=C(NCc1cccnc1)C1CCCN(S(=O)(=O)c2ccccc2)C1` (stereo unspecified)?
Cruzain inh Det: 6%; NS1 function inh: 1.6µM*; Cruzain noTriton: 8%; Flu NS1 inh: 2

Results for Cc1nnc(SCC(=O)N2c3ccccc3CC2C)s1 (stereo unspecified) ?
Cruzain inh Det: 3%; NS1 function inh: -10%; Cruzain noTriton: 5%

How did C/C=C(/C)C(=O)O[C@H]1C(C)=C2C([C@@H]1OC(=O)CCCCCCC)[C@@](C)(OC(C)=O)C[C@@H](OC(=O)CCC)[C@@]1(O)[C@H]2OC(=O)[C@@]1(C)O (stereo partly specified) do in these assays?
Cruzain inh Det: -13%; NS1 function inh: 8.9µM*; Cruzain noTriton: inconclusive; Flu NS1 inh: 36

Source: PubChem BioAssay (National Center for Advancing Translational Sciences (NCATS))
